# Data as given in the supplement of paper PMC11006884.
# Targets with a hit are over-represented here; the source holds about 6,500 in all. About 2% of all pairs of compound and target were hits.
# Compound: COC(=O)C#Cc1ccccc1 [methyl 3-phenylpropiolate]
# Test: log2 ratio of iodoacetamide-alkyne labeling of the cysteine site, DMSO over compound (competition); higher = stronger covalent engagement of the cysteine by the compound, active = 1 or more
# Conditions: 500 µM; treatment time 1 h; system: HEK293T cell lysate
# Outline: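 Three replicates, each with duplicate channels, were prepared from HEK293T lysate (2 mg/mL) treated with vehicle or electrophile at 500 µM for 1 h at ambient temperature. Iodoacetamide alkyne was then applied for 1 h, and samples were clicked to sCIP-TMT reagents, pooled, trypsin-digested overnight at 37 °C, enriched on streptavidin, acid-eluted and analysed on Orbitrap Eclipse LC-MS/MS with FAIMS, with FragPipe quantification. The log2 competition ratio per cysteine is the mean control-channel divided by the mean compound-channel reporter intensity. Cysteines quantified in only one replicate were left out.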
row,Target,log2 ratio of iodoacetamide-alkyne labeling
1,UniProt Q7Z5K2_C251,0.11 (inactive)
2,LGMN C219 (UniProt Q99538),0.865 (inactive)
3,DNAJB14 C77 (UniProt Q8TBM8),1.08 (active)
4,VPS8 C1371 (UniProt Q8N3P4),0.234 (inactive)
5,UniProt Q7RTV0_C11,-0.0735 (inactive)
6,AKT1S1 C61 (UniProt Q96B36),0.266 (inactive)
7,PIK3R4 C899 (UniProt Q99570),0.087 (inactive)
8,UniProt Q8WZA9_C373,0.706 (inactive)
9,CAND1 C413 (UniProt Q86VP6),0.304 (inactive)
10,AKAP1 C102 (UniProt Q92667),0.334 (inactive)
11,THOC2 C743 (UniProt Q8NI27),0.442 (inactive)
12,AHCYL2 C353 (UniProt Q96HN2),1.13 (active)
13,ZNF318 C1559 (UniProt Q5VUA4),0.605 (inactive)
14,DDX1 C110 (UniProt Q92499),0.315 (inactive)
15,AHCTF1 C521 (UniProt Q8WYP5),1.16 (active)
16,ACO2 C385 (UniProt Q99798),1.66 (active)
17,INTS1 C643 (UniProt Q8N201),0.127 (inactive)
18,AKAP1 C147 (UniProt Q92667),1.02 (active)

row,Target,log2 ratio of iodoacetamide-alkyne labeling
1,UniProt Q9BSH4_C256,-0.207 (inactive)
2,AKAP1 C376 (UniProt Q92667),1.15 (active)
3,NCAPG C751 (UniProt Q9BPX3),0.416 (inactive)
4,SECISBP2 C719 (UniProt Q96T21),-0.258 (inactive)
5,YOD1 C97 (UniProt Q5VVQ6),0.146 (inactive)
6,CAMSAP1 C1379 (UniProt Q5T5Y3),1.45 (active)
7,EHMT2 C617 (UniProt Q96KQ7),0.759 (inactive)
8,UniProt Q8N1I0_C1723,1.34 (active)
9,GTF3C2 C608 (UniProt Q8WUA4),0.147 (inactive)
10,UniProt Q8IX01_C183,0.451 (inactive)
11,TMEM209 C301 (UniProt Q96SK2),0.858 (inactive)
12,UniProt Q969V6_C326,1.42 (active)
13,WRNIP1 C39 (UniProt Q96S55),-0.0706 (inactive)
14,UniProt Q96L50_C246,0.109 (inactive)
15,PYCR2 C262 (UniProt Q96C36),0.538 (inactive)
16,ZGPAT C377 (UniProt Q8N5A5),0.342 (inactive)
17,GIGYF2 C289 (UniProt Q6Y7W6),-0.00206 (inactive)
